The text below walks through data of PubChem BioAssay (NCATS).

The target in assay [1] is Protein phosphatase 1D (Homo sapiens) (UniProt O15297). Briefly: Rhodamine-PBP qHTS Assay for Modulators of WT P53-Induced Phosphatase 1 (WIP1) (AID 1347425; active means well fitted curve in the direction sought with a large enough effect; an effect the other way counts as inactive or inconclusive). The method in brief:
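Steps: enzyme with Rh-PBP sensor and compounds, room-temperature incubation of 1 hr, baseline read, addition of VEPPL-pS-QETFS (10 uM final), kinetic fluorescence reads at 525/598 nm. Activity equals final minus baseline signal.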

The nature of assay [2]: Primary qHTS for inhibitors of La Crosse Virus (LACV) - induced cell death in SH-SY5Y cells (AID 1508616; active means well fitted curve in the direction sought with a large enough effect; an effect the other way counts as inactive or inconclusive;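 further: top concentration of the series differs between compounds; higher means more rescue of cells from virus-induced death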). The method in brief: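 SH-SY5Y, 6000 cells/well; cpd via pin tool in DMSO; LACV 0.01 MOI; 6 d 37C 5% CO2; ATPLite, 5 min RT; luminescence normalized to ±virus DMSO controls.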
A general note: qHTS replaces the single test concentration by a dilution series.

For assay [3], the target named is Calcium and integrin-binding protein 1 (Homo sapiens) (UniProt Q99828). The assay is described as follows: Primary qHTS for Identification of Calcium Integrin Binding Protein 1 (CIB1) Competitor (AID 1508620; active means well fitted curve in the direction sought with a large enough effect; an effect the other way counts as inactive or inconclusive;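 further: GST tagged CIB1 binding a fluorescein labelled alphaIIb integrin peptide tracer; top concentration of the series differs between compounds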). The method in brief:
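Fluorescence polarization competition: GST-tagged CIB1 (1 uM final) preincubated with compound 15 min at room temperature, then FITC-labelled alphaIIb peptide (100 nM final) added. After 15 min at room temperature, polarization read at Ex 480/Em 540.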

A short description of assay [4]: Primary qHTS for small molecule stabilizers of the endoplasmic reticulum resident proteome: Secreted ER Calcium Modulated Protein (SERCaMP) assay (AID 1508630; active means well fitted curve in the direction sought with a large enough effect; an effect the other way counts as inactive or inconclusive). The method in brief: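 The SH-SY5Y reporter protocol was run at 3 concentrations up to 38.3 uM (primary) or 11 concentrations (follow-up): 16 h compound, 100 nM thapsigargin for 4 h, then extracellular luciferase luminescence.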

Assay [5] is described as follows: A High-Content qHTS Against Drug Library for the Identification of Small Molecules that Inhibit DYT1 Early Onset Primary Dystonia-Associated Cell Pathology (AID 1645839). Further: series mostly up to about 46 µM. In outline:
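Cells were seeded and left for 24 h, then dosed with compound alongside tetracycline induction of mutant EGFP-TorsinA. They were incubated for 48 h, fixed in 4% paraformaldehyde, permeabilized and imaged for mislocalization (%pathology) and cell count.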

Assay [6] deals with Cytochrome P450 2D6 (Homo sapiens) (UniProt P10635). The assay is described as follows: Cytochrome P450 family 2 subfamily D member 6 (CYP2D6) small molecule antagonists: luciferase biochemical (cell-free) qHTS assay (AID 1645840; active means well fitted curve in the direction sought with a large enough effect in the repeat runs; an effect the other way counts as inactive or inconclusive; further: nearly all actives have a fitted effect of over 55% in size; further: potency means the concentration at half of the fitted maximal effect). The method in brief: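 P450-Glo CYP2D6 system: proluciferin substrate converted by enzyme to luciferin, read by luminescence proportional to activity. Enzyme-substrate mix with compound 10 min at room temperature, then NADPH regeneration 1 h before detection reagent.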
Sequence of Cytochrome P450 2D6 (Homo sapiens) (P10635 whole entry, looked up): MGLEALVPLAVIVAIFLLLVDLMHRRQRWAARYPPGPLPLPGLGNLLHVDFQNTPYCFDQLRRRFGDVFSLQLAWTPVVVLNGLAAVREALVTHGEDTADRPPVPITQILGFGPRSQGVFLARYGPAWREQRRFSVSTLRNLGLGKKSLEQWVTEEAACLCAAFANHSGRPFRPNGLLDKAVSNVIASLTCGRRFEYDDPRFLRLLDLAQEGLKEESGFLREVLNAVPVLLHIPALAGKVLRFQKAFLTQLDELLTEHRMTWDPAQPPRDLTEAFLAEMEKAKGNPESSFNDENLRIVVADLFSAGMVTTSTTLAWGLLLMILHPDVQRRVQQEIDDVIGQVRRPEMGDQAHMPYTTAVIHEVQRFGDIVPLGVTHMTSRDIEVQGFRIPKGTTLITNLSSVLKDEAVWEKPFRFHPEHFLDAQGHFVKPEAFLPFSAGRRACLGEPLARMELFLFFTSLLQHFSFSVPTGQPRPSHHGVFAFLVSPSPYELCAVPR

Assay [7] in a line: Primary qHTS for inhibitors of SARS-S pseudo-typed particle cell entry (AID 1479145). Further: nearly all actives have a fitted effect of over 45% in size. Further: potency means the concentration at half of the fitted maximal effect.
Assay [8] in a line: Primary qHTS for Huh7 cytotoxicity: counterscreen for inhibitors of MERS-S pseudotyped particle cell entry (AID 1479147). Further: potency means the concentration at half of the fitted maximal effect.
Assay [9] in a line: Primary qHTS for inhibitors of MERS-S pseudo-typed particle cell entry (AID 1479149). Further: nearly all actives have a fitted effect of over 60% in size. Further: potency means the concentration at half of the fitted maximal effect.
The nature of assay [10]: Primary qHTS for Vero E6 cytotoxicity: counterscreen for inhibitors of SARS-S pseudo-typed particle cell entry (AID 1479150).
Assay [11] is described as follows: Counterscreen qHTS for small molecule stabilizers of the endoplasmic reticulum resident proteome: GLuc-NoTag assay (AID 1508627; active means well fitted curve in the direction sought with a large enough effect; an effect the other way counts as inactive or inconclusive; further: series mostly up to about 76 µM). The method in brief:
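Counterscreen line: SH-SY5Y-GLuc-NoTag. Seed, 5 h; compound, 19 h; thapsigargin 100 nM, 4 h; 37C/5% CO2. Readout: secreted GLuc luminescence, coelenterazine 0.07x final, no lysis.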

A short description of assay [12]: Confirmatory qHTS for small molecule stabilizers of the endoplasmic reticulum resident proteome: Secreted ER Calcium Modulated Protein (SERCaMP) assay (AID 1508628; active means well fitted curve in the direction sought with a large enough effect; an effect the other way counts as inactive or inconclusive; further: potency means the concentration at half of the fitted maximal effect; nearly all actives have a fitted effect of over 40% in size). In outline:
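Reporter secretion upon ER calcium depletion (100 nM thapsigargin, 4 h, 37C) is measured as medium luminescence with coelenterazine, after 16 h compound pretreatment of SH-SY5Y-GLuc-SERCaMP cells; primary at three concentrations up to 38.3 uM, follow-up at 11 (up to 76.6 uM).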

Assay [13] is described as follows: Validation qHTS assay for inhibitors of Activation Induced Cytidine Deaminase (AID): UDG Counterscreen signal (AID 1347427; active means well fitted curve in the direction sought with a large enough effect; an effect the other way counts as inactive or inconclusive). In outline: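 Fluorescence at 560 nm excitation, 665 nm emission reports UDG signal after 250 mM NaOH (2x) addition and 30 min. Enzymes (AID 1 uM, UDG 2 U/mL, at 4/3x) preincubated 10 min with compound, then 4 h with 4x 250 nM DJC20/DJC23 substrate at room temperature.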

Assay [14] addresses Single-stranded DNA cytosine deaminase (Homo sapiens) (UniProt Q9GZX7). Briefly: Validation qHTS assay for inhibitors of Activation Induced Cytidine Deaminase (AID): AID signal (AID 1347429; active means well fitted curve in the direction sought with a large enough effect; an effect the other way counts as inactive or inconclusive). The method in brief: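 Steps: dispense AID with UDG; pin-transfer compound up to 114 uM final; add DJC20/DJC23 substrate and hold 4 hr at room temperature; add NaOH, hold 30 min; read FRET signal (540/590 nm).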

Assay [15] addresses Calcium and integrin-binding protein 1 (Homo sapiens) (UniProt Q99828). Briefly: Validation qHTS for Identification of Calcium Integrin Binding protein 1 (CIB1) Competitor (AID 1508618; active means well fitted curve in the direction sought with a large enough effect; an effect the other way counts as inactive or inconclusive). In outline:
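In this qHTS validation, the LOPAC set (up to 114 uM) was tested for blocking CIB1 binding to a fluorescein-tagged alphaIIb peptide, with FP detection at 480/540 nm.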

Values without a mark were called inactive. Results filed as inconclusive are left out. Active and inactive are the calls of the source. Unless noted, the call rests on the fitted dose curve.

Sequence of Protein phosphatase 1D (Homo sapiens) (O15297 whole entry, looked up): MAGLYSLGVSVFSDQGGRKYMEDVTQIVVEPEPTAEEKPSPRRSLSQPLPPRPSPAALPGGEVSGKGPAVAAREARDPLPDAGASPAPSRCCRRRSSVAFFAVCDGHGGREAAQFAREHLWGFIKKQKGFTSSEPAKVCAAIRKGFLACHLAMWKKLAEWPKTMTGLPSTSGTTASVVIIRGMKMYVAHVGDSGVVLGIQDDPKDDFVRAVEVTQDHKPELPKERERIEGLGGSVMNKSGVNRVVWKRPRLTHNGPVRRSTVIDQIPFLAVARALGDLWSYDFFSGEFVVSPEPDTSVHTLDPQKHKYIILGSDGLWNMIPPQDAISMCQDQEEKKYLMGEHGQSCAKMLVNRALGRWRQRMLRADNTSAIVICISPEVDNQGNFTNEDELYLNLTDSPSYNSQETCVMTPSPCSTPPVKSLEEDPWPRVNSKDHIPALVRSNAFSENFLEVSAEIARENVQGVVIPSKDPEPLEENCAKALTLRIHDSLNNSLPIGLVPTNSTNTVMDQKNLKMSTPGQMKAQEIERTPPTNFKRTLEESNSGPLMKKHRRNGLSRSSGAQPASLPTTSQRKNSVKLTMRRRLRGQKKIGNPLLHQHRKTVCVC
Sequence of Calcium and integrin-binding protein 1 (Homo sapiens) (Q99828 whole entry, looked up): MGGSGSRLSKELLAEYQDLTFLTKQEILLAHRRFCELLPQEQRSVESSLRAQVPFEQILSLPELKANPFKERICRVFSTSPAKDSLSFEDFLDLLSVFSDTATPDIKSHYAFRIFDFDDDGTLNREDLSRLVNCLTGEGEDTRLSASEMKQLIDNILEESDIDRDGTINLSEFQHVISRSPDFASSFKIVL
Sequence of Single-stranded DNA cytosine deaminase (Homo sapiens) (Q9GZX7 whole entry, looked up): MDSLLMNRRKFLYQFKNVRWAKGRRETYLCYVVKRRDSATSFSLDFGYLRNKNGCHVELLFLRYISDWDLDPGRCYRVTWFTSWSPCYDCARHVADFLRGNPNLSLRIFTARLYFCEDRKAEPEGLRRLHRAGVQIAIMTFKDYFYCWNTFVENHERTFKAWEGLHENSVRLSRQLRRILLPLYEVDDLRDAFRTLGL

On to `C#CCOC(C(=O)OCCN(C)C)(c1ccccc1)c1ccccc1`, for which the result in assay [1] and in assay [4] was inactive. Besides, the Potency result in assay [2], in [3] and in assay [5] was “inactive” throughout. Further, the Potency in [6] was 1.55 µM (active).

As for `COc1cc2ncnc(Nc3ccc(F)c(Cl)c3)c2cc1OCCCN1CCOCC1`, the Potency in assay [7] was 12.6 µM (active).

Regarding `CC1NCCOC1c1ccccc1` (stereo unspecified), the compound was called inactive in assay [1]. In addition, the Potency entry in assay [2], in assay [3] and in assay [5] was “inactive” each time.

Take `CC[N+](CC)(CC)CC`: the outcome in [1] and in [4] was inactive. For the same compound, the Potency entry in [2], in [3], in assay [5] and in assay [6] was “inactive” in each case.

As to `O=C1C(=O)c2ccccc2C(O)=C1C1CCC(c2ccc(Cl)cc2)CC1` (stereo unspecified), the Potency is 0.891 µM (active) in [7] and 22.4 µM (active) in [9]. In addition, the Potency result in assay [8] was “inactive”.

For `CN(C)CCOC(c1ccc(Cl)cc1)c1ccccn1` (stereo unspecified), the Potency result in [7], in assay [8] and in assay [9] was “inactive” each time.

Consider `O=C(O)c1ccc2[nH]cc(CCCCN3CC=C(c4ccccc4)CC3)c2c1`, for which the compound was called inactive in assay [1] and in assay [4]. In addition, the Potency result in [2], in assay [3] and in assay [5] was “inactive” each time.

For `CC1OC(C)OC(C)O1` (stereo unspecified), the result in assay [1] and in assay [4] was inactive. Besides, the Potency entry in assay [2], in assay [3], in assay [5] and in assay [6] was “inactive” throughout.

In the case of `Clc1cccc(N2CCNCC2)c1`, the compound was called inactive in assay [1] and in [4]. Further, the Potency entry in assay [2], in [3] and in assay [5] was “inactive” in each case. Moreover, in [6], the Potency was 8.71 µM (active).

Regarding `CC1(C)S[C@@H]2[C@H](NC(=O)C(C(=O)O)c3ccccc3)C(=O)N2[C@H]1C(=O)O` (stereo partly specified), the Potency entry in [7], in assay [8], in assay [9] and in assay [10] was “inactive” in each case.

With `CCN(C(C)=O)c1cccc(-c2ccnc3c(C#N)cnn23)c1`, the call in assay [1] and in assay [4] was inactive. The Potency result in assay [2], in [3], in [5] and in assay [6] was “inactive” each time.

Regarding `CCC(=O)C(CC(C)N(C)C)(c1ccccc1)c1ccccc1` (stereo unspecified), in assay [1], the compound was called inactive. Also, the Potency entry in assay [3] and in assay [11] was “inactive” each time. The Potency in assay [12] was 35.5 µM (active); in assay [6], 0.898 µM (active).

As to `CC(C)(N)Cc1ccc(Cl)cc1`, the result in [1] was inactive. For the same compound, the Potency result in assay [2], in assay [3] and in [5] was “inactive” throughout. The Potency in [6] is 6.17 µM (active).

On to `CC(C)Oc1ccc2c(=O)c(-c3ccccc3)coc2c1`, for which the Potency entry in assay [7] is “inactive”.

As for `COC[C@H]1OC(=O)c2coc3c2[C@@]1(C)C1=C(C3=O)C2CCC(=O)[C@@]2(C)C[C@H]1OC(C)=O` (stereo partly specified), the result in assay [13], in [14] and in [4] was inactive. Further, the Potency result in [2] and in assay [15] was “inactive” in each case.

Regarding `CN(C)CCc1ccc(O)cc1`, the compound was called inactive in assay [1] and in [4]. Besides, the Potency entry in assay [2], in assay [3], in assay [5] and in [6] was “inactive” throughout.

Turning to `CC(C)OC(=O)C(C)(C)Oc1ccc(C(=O)c2ccc(Cl)cc2)cc1`, the Potency entry in assay [7] is “inactive”.

For the compound `CC(=O)[C@]1(O)Cc2c(O)c3c(c(O)c2[C@@H](O[C@H]2C[C@H](N)[C@H](O)[C@H](C)O2)C1)C(=O)c1ccccc1C3=O`, the figures for the Potency in assay [7] and in assay [8] were 8.91 µM (active) and 7.08 µM (active), respectively.

As to `COc1cc2c(c(OC)c1OC)-c1ccc(OC)c(=O)cc1[C@@H](NC(C)=O)CC2`, the Potency result in assay [7], in [8] and in assay [9] was “inactive” each time.

With `CC(C)Nc1cccnc1N1CCN(C(=O)c2cc3cc(NS(C)(=O)=O)ccc3[nH]2)CC1`, the Potency entry in assay [7], in [8] and in assay [9] was “inactive” throughout.

For `CC[C@]1(O)C[C@H]2CN(CCc3c([nH]c4ccccc34)[C@@](C(=O)OC)(c3cc4c(cc3OC)N(C=O)[C@H]3[C@@](O)(C(=O)OC)[C@H](OC(C)=O)[C@]5(CC)C=CCN6CC[C@]43[C@@H]65)C2)C1`, the Potency entry in [7] and in assay [8] was “inactive” in each case.

Regarding `CCOP(=S)(OCC)Oc1cc(C)nc(C(C)C)n1`, in assay [1], the outcome was inactive. For the same compound, the Potency entry in assay [2], in assay [3], in assay [5] and in [6] was “inactive” each time.

As to `CCCSc1ccc2nc(NC(=O)OC)[nH]c2c1`, the Potency result in [7], in assay [8] and in assay [9] was “inactive” each time.

For `CC1(C)NC(=O)N(c2ccc([N+](=O)[O-])c(C(F)(F)F)c2)C1=O`, the Potency in assay [7] is 35.5 µM (active). Moreover, the Potency entry in [8] is “inactive”.

As for `CN1C[C@H]2c3ccccc3Oc3ccc(Cl)cc3[C@@H]2C1`, the Potency entry in assay [7] was “inactive”.

Take `CCN(CC)CCN1C(=O)CN=C(c2ccccc2F)c2cc(Cl)ccc21`: the compound was classed as inactive in [1]. The Potency entry in assay [2], in assay [3] and in assay [5] was “inactive” in each case. Besides, the Potency in [6] was 13.8 µM (active).

Take `Cc1nc(-c2ccc(OCC(C)C)c(C#N)c2)sc1C(=O)O`: the Potency result in assay [7], in [8] and in assay [9] was “inactive” each time.

For the compound `Cc1cccc(C)c1OCC(C)N` (stereo unspecified), the Potency entry in assay [7], in assay [8], in assay [9] and in [10] was “inactive” each time.

In the case of `CCc1c2c(nc3ccc(OC(=O)N4CCC(N5CCCCC5)CC4)cc13)-c1cc3c(c(=O)n1C2)COC(=O)[C@]3(O)CC`, the Potency entry in [7], in assay [8] and in [10] was “inactive” in each case. In addition, the Potency in [9] is 10 µM (active).

For `CC[N+](C)(C)c1cccc(O)c1`, the Potency result in assay [7], in assay [8], in [9] and in [10] was “inactive” each time.

With `Cc1cc(C)cc(OCC2CNC(=O)O2)c1` (stereo unspecified), the Potency entry in assay [7], in assay [8], in assay [9] and in assay [10] was “inactive” in each case.

Consider `O=NN(CCCl)C(=O)NC1CCCCC1`, for which the Potency result in assay [7], in assay [8], in assay [9] and in [10] was “inactive” each time.

Take `COc1cc(C(=O)NCc2ccc(OCCN(C)C)cc2)cc(OC)c1OC`: the Potency result in assay [7], in assay [8], in [9] and in assay [10] was “inactive” each time.

As for `CC[C@@H]([C@H](C)O)n1ncn(-c2ccc(N3CCN(c4ccc(OC[C@@H]5CO[C@@](Cn6cncn6)(c6ccc(F)cc6F)C5)cc4)CC3)cc2)c1=O`, the Potency is 14.1 µM (active) in assay [7] and 12.6 µM (active) in [9]. The Potency entry in assay [8] and in assay [10] was “inactive” in each case.

In the case of `CCOC(=O)[C@H](CCc1ccccc1)N[C@@H](C)C(=O)N1[C@H](C(=O)O)C[C@@H]2CCC[C@@H]21`, the Potency entry in assay [7], in [8], in assay [9] and in [10] was “inactive” in each case.

On to `NC(=O)OCC(COC(N)=O)c1ccccc1`, for which the Potency entry in assay [7], in assay [8], in assay [9] and in [10] was “inactive” each time.

In the case of `Cc1cnc(C(=O)NCCc2ccc(S(=O)(=O)NC(=O)NC3CCCCC3)cc2)cn1`, the Potency entry in assay [7], in [8], in assay [9] and in assay [10] was “inactive” in each case.

With `COc1ccc(Cl)cc1C(=O)NCCc1ccc(S(=O)(=O)NC(=O)NC2CCCCC2)cc1`, the Potency result in assay [7], in [8], in [9] and in assay [10] was “inactive” in each case.
